Among the data in PubChem BioAssay (NCI) are growth values, retold here.

Values joined by “and” are separate entries in the source; they are usually repeats but may differ in a detail not shown here. Equal values may be shown once. This is part of a sample that, as a whole, favours compounds with a hit. Of some 83,000 tested, about 20% had one in any assay.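 A percent growth of 40 corresponds to 60% growth inhibition; 0 means no net growth; -100 means all cells died. Active threshold: below 10.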 Unmarked numbers belong to inactive results. Active and inactive are the calls of the source.

Test systems include SR leukemia; RPMI-8226 leukemia; OVCAR-8 ovarian; OVCAR-5 ovarian; OVCAR-4 ovarian; SK-OV-3 ovarian; IGROV1 ovarian; OVCAR-3 ovarian; HS 578T breast; NCI/ADR-RES ovarian.
Holding throughout (assay): NCI-60 one-dose screen, 48 h (100 = growth as untreated, 0 = no growth, -100 = all killed)
Conditions in all cases: 10 µM unless noted

For `O=C(c1ccccc1)C1(Br)CCCCC1`, the growth was 149% in the test on SR leukemia; 98.9% in the test with RPMI-8226 leukemia; 103% in the test with OVCAR-8 ovarian; 97% in the test on OVCAR-5 ovarian; 105% in the test with OVCAR-4 ovarian; 108% with SK-OV-3 ovarian. The growth with IGROV1 ovarian was 97.2%; in the test with OVCAR-3 ovarian it was 112%; in the test with HS 578T breast, 97.3%; with NCI/ADR-RES ovarian, 91.5%.
`C/C=C/C(=O)OCCCCCCCCCCCC`: the growth with SR leukemia was 83.4%; with RPMI-8226 leukemia it was 99.9%; with OVCAR-8 ovarian, 90.5%; in the test with OVCAR-5 ovarian, 99.2%; in the test with OVCAR-4 ovarian, 113%; in the test with SK-OV-3 ovarian it was 97.5%. Also, the growth was 111% with IGROV1 ovarian, 106% in the test on OVCAR-3 ovarian, 107% in the test on HS 578T breast and 106% with NCI/ADR-RES ovarian.
For `CCOC(=O)C1=C(C)NC(C)=C(C(=O)OCC)C1`, the growth in the test with SR leukemia was 101% and 105%; in the test with RPMI-8226 leukemia, 92.6% and 99.2%; with OVCAR-8 ovarian it was 121% and 96.9%; in the test with OVCAR-5 ovarian it was 104% and 92.4%; with OVCAR-4 ovarian, 101% and 90.2%; in the test with SK-OV-3 ovarian, 105% and 112%. Besides, the growth was 100% and 112% in the test with IGROV1 ovarian; 102% and 114% in the test with OVCAR-3 ovarian; 101% and 94% with HS 578T breast; 114% and 105% in the test on NCI/ADR-RES ovarian.
Regarding `ON=C(C1CCCCC1)C1CCCCC1`, the growth was 97.2% with SR leukemia; 105% in the test with RPMI-8226 leukemia; 107% with OVCAR-8 ovarian; 89.5% with OVCAR-5 ovarian; 107% in the test with OVCAR-4 ovarian; 106% in the test with SK-OV-3 ovarian. Besides, the growth in the test on IGROV1 ovarian was 102%; with OVCAR-3 ovarian, 105%; in the test on HS 578T breast it was 101%; in the test on NCI/ADR-RES ovarian it was 103%.
Regarding `CCn1c2ccc(N(C)C)cc2c2cc(N(C)C)ccc21`, the growth is 94% in the test on SR leukemia; 80.4% in the test with RPMI-8226 leukemia; 97.3% in the test with OVCAR-8 ovarian; 99.6% in the test on OVCAR-5 ovarian; 24.9% in the test with OVCAR-4 ovarian; 94.8% in the test on SK-OV-3 ovarian. Besides, the growth in the test on IGROV1 ovarian is 107%; with OVCAR-3 ovarian, 5.93% (active); in the test on HS 578T breast it was 107%; in the test on NCI/ADR-RES ovarian, 98.5%.
As to `Cc1ccc2cccc([N+](=O)[O-])c2n1`, the growth in the test with SR leukemia is 97.7% and 94%; with RPMI-8226 leukemia, 111% and 92.8%; with OVCAR-8 ovarian, 101% and 108%; with OVCAR-5 ovarian, 104% and 101%; with OVCAR-4 ovarian, 128% and 103%; with SK-OV-3 ovarian, 102% and 100%. In addition, the growth was 109% and 114% in the test on IGROV1 ovarian; 111% and 110% in the test on OVCAR-3 ovarian; 111% and 109% in the test with HS 578T breast; 113% and 102% in the test on NCI/ADR-RES ovarian.
`CC1=CC(=O)c2cccc(NC3=NCCO3)c21`: the growth is 91.6% in the test on SR leukemia; 91.6% in the test on RPMI-8226 leukemia; 102% with OVCAR-8 ovarian; 95.2% in the test with OVCAR-5 ovarian; 95.1% in the test on OVCAR-4 ovarian; 103% in the test on SK-OV-3 ovarian. Besides, the growth in the test on IGROV1 ovarian is 104%; in the test with OVCAR-3 ovarian, 106%; in the test on HS 578T breast, 103%; in the test with NCI/ADR-RES ovarian it was 97.5%.
Regarding `C=CCN1C(=O)c2ccccc2C1=O`, the growth with SR leukemia was 99.9%; with RPMI-8226 leukemia, 92.9%; with OVCAR-8 ovarian, 97.5%; in the test on OVCAR-5 ovarian it was 102%; in the test with OVCAR-4 ovarian, 107%; with SK-OV-3 ovarian, 105%. Further, the growth with IGROV1 ovarian is 98.7%; in the test with OVCAR-3 ovarian, 110%; in the test on HS 578T breast, 99.8%; in the test on NCI/ADR-RES ovarian, 96%.
Turning to `CC1(C)OC(=O)C(=Cc2ccc(C#N)cc2)C(=O)O1`, the growth in the test with SR leukemia was 93.5% and 89%; in the test on RPMI-8226 leukemia, 101% and 103%; in the test on OVCAR-8 ovarian it was 94.5% and 97.8%; in the test with OVCAR-5 ovarian it was 107% and 113%; with OVCAR-4 ovarian it was 115% and 98.3%; with SK-OV-3 ovarian it was 104% and 106%. The growth with IGROV1 ovarian was 107% and 105%; in the test on OVCAR-3 ovarian it was 111% and 105%; in the test with HS 578T breast, 99.3% and 104%; in the test on NCI/ADR-RES ovarian, 106% and 110%.
As for `NNc1ncnc2cccc(Cl)c12`, the growth in the test with SR leukemia is 108%; with RPMI-8226 leukemia, 94.9%; in the test with OVCAR-8 ovarian, 95.2%; in the test with OVCAR-5 ovarian it was 97.5%; with OVCAR-4 ovarian, 114%; in the test on SK-OV-3 ovarian it was 94.4%. Further, the growth is 102% in the test with IGROV1 ovarian, 119% in the test with OVCAR-3 ovarian, 98.4% with HS 578T breast and 102% with NCI/ADR-RES ovarian.
In the case of `COC(=O)CCOc1ccccc1`, the growth is 99.5% with SR leukemia; 92.7% in the test with RPMI-8226 leukemia; 91.1% in the test with OVCAR-8 ovarian; 113% with OVCAR-5 ovarian; 92.8% in the test with OVCAR-4 ovarian; 106% with SK-OV-3 ovarian. Besides, the growth with IGROV1 ovarian is 68.9%; in the test with OVCAR-3 ovarian, 97%; with HS 578T breast, 195%; in the test with NCI/ADR-RES ovarian it was 108%.
Turning to `COc1cc(Cl)ccc1C`, the growth was 71.2% in the test on SR leukemia; 105% in the test with RPMI-8226 leukemia; 87.5% in the test on OVCAR-8 ovarian; 71.1% with OVCAR-5 ovarian; 76.4% with OVCAR-4 ovarian; 93.2% in the test with SK-OV-3 ovarian. For the same compound, the growth was 72.3% in the test on IGROV1 ovarian, 111% in the test with OVCAR-3 ovarian, 115% in the test on HS 578T breast and 97.4% in the test with NCI/ADR-RES ovarian.
With `O=c1[nH]c(=S)[nH]n1C(=S)n1[nH]c(=S)[nH]c1=O`, the growth was 99.7% with SR leukemia; 99% in the test with RPMI-8226 leukemia; 101% with OVCAR-8 ovarian; 105% in the test with OVCAR-5 ovarian; 112% in the test with OVCAR-4 ovarian; 109% in the test on SK-OV-3 ovarian. The growth in the test on IGROV1 ovarian is 101%; in the test on OVCAR-3 ovarian, 110%; with HS 578T breast, 98.5%; in the test on NCI/ADR-RES ovarian, 95.2%.
In the case of `CCC(=O)Oc1ccc(OCc2ccccc2)cc1`, the growth in the test on SR leukemia is 80.9% and 97.4%; in the test on RPMI-8226 leukemia it was 89.6% and 90.6%; in the test on OVCAR-8 ovarian, 87.7% and 69.1%; in the test on OVCAR-5 ovarian it was 113% and 119%; with SK-OV-3 ovarian, 105% and 101%; with IGROV1 ovarian, 92.8% and 82%. In addition, the growth was 95% and 104% with OVCAR-3 ovarian; 98.3% and 97.3% in the test on HS 578T breast; 66.6% and 65% in the test on NCI/ADR-RES ovarian.
Consider `CC(C)(C)OC(=O)c1ccc(NCc2cc(O)ccc2O)cc1`, for which the growth in the test with SR leukemia was 3.5% (active); with RPMI-8226 leukemia it was 1.66% (active); with OVCAR-8 ovarian it was 17.2%; with OVCAR-5 ovarian, 106%; in the test on OVCAR-4 ovarian it was 12.3%; in the test with SK-OV-3 ovarian, 44.6%. Moreover, the growth is -14.3% (active) in the test with IGROV1 ovarian, -83.8% (active) in the test with OVCAR-3 ovarian, 30.8% with HS 578T breast and 23.1% with NCI/ADR-RES ovarian.
As for `Cc1cc(O)c(C(C)C)cc1N=O`, the growth in the test with SR leukemia is 110%; in the test on RPMI-8226 leukemia it was 97.2%; in the test on OVCAR-8 ovarian, 102% and 92.1%; in the test on OVCAR-5 ovarian, 101% and 108%; with OVCAR-4 ovarian, 109% and 111%; in the test with SK-OV-3 ovarian, 96.4% and 105%. The growth in the test with IGROV1 ovarian is 124% and 112%; with OVCAR-3 ovarian, 109% and 88.8%; in the test on HS 578T breast, 104% and 114%; with NCI/ADR-RES ovarian, 98.7% and 106%.
With `CN(C=O)c1ccccc1`, the growth in the test with SR leukemia is 101%; in the test on RPMI-8226 leukemia it was 91%; in the test with OVCAR-8 ovarian it was 96.6%; with OVCAR-5 ovarian, 100%; in the test with OVCAR-4 ovarian, 85.3%; with SK-OV-3 ovarian it was 86.7%. For the same compound, the growth in the test with IGROV1 ovarian is 102%; in the test on OVCAR-3 ovarian it was 110%; with HS 578T breast, 100%; with NCI/ADR-RES ovarian, 97.4%.
In the case of `CCN(CC)C(CC(=O)c1ccccc1)C(=O)c1ccccc1` (configuration not stated), the growth in the test with RPMI-8226 leukemia was 86.5%; with OVCAR-8 ovarian it was 96.6%; in the test on OVCAR-5 ovarian it was 113%; in the test with OVCAR-4 ovarian, 93.3%; with SK-OV-3 ovarian it was 114%; with IGROV1 ovarian, 110%. Besides, the growth with OVCAR-3 ovarian is 92.5%; with HS 578T breast it was 113%.
With `COC1C(OC(N)=O)C(O)C(Oc2ccc3c(O)c(NC(=O)c4ccc(O)c(CC=C(C)C)c4)c(=O)oc3c2C)OC1(C)C` (configuration not stated), the growth in the test with SR leukemia was 84% and 80%; in the test on RPMI-8226 leukemia it was 99.5% and 80.1%; in the test with OVCAR-8 ovarian, 103%; in the test on OVCAR-5 ovarian it was 86.8% and 91.4%; in the test with OVCAR-4 ovarian it was 111% and 98.9%; in the test with SK-OV-3 ovarian it was 112% and 121%. The growth with IGROV1 ovarian was 137% and 129%; with OVCAR-3 ovarian, 97.3% and 90.6%; in the test on HS 578T breast, 89.4% and 102%; in the test on NCI/ADR-RES ovarian, 106% and 97.1%.
For `COC(=O)c1nc(N)nc(C(=O)OC)c1C(=O)c1ccc(F)cc1`, the growth was 112% with SR leukemia; 112% in the test with RPMI-8226 leukemia; 107% in the test with OVCAR-8 ovarian; 114% in the test with OVCAR-5 ovarian; 110% in the test on OVCAR-4 ovarian; 108% with SK-OV-3 ovarian. In addition, the growth in the test on IGROV1 ovarian was 111%; with OVCAR-3 ovarian, 116%; with HS 578T breast, 102%; with NCI/ADR-RES ovarian it was 109%.
For the compound `O=C(N=C1C(=O)C2(CCCCC2)C2(N=C(c3ccccc3)OC2=O)C12CCCCC2)c1ccccc1` (configuration not stated), the growth with SR leukemia was 71.8%; with RPMI-8226 leukemia, 53.2%; with OVCAR-8 ovarian it was 75.4%; with OVCAR-5 ovarian it was 85.8%; in the test on OVCAR-4 ovarian, 73.8%; in the test on SK-OV-3 ovarian, 99.3%. Further, the growth in the test with IGROV1 ovarian was 75%; in the test with OVCAR-3 ovarian, 63.6%; in the test with HS 578T breast it was 95.9%; with NCI/ADR-RES ovarian it was 76.8%.
